About 1,300 (0.41%) of roughly 320,000 compounds were called active. Roughly 3% stayed inconclusive and do not appear here. No rule for the calls is given here. Not all results are given here. Potency and affinity values are given separately.
Assay: growth inhibition of non-replicating M. tuberculosis (AID 488890);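 also: plate controls were DMSO cells for no effect and high antibiotic wells for full effect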
Conditions: Mycobacterium tuberculosis non-replicating, at 25 µM, stronger effect = higher value

Structure (SMILES)	inhibition [%]
Cc1cccc(OCC(=O)NCC(C)(C)N2CCOCC2)c1	5.72
CCOC(=O)N1CCC(c2[nH][nH]c(=O)c2C)CC1	-7.47
CCCCn1c(=O)c(CCC(=O)OCC(=O)NC(C)c2ccccc2)nc2ccccc21 (configuration not stated)	55.8
Cc1cccc(-n2c(/C=C/c3ccc([N+](=O)[O-])o3)nc3ccccc3c2=O)c1	28.4
Cn1c(/C=C/c2ccccc2[N+](=O)[O-])nc2ccccc2c1=O	-6.23
Cc1cc(=O)oc(C)c1C(=O)OCC(=O)c1ccc(Cl)cc1	72.7
O=C(NCCCN1CCOCC1)c1cc2ccccc2o1	-15.4
Cc1ccc(C2=C(O)c3ccccc3C(=O)C2=O)cc1	71.2
O=C1C(c2ccncc2)=C(O)c2ccccc21	26.2
Cc1cccc(NC(=S)N2CCN(c3cc(C)ccc3C)CC2)c1	-5.31
O=c1[nH]c2ccccc2nc1-c1ccc(Cl)cc1	-0.23
O=c1[nH]c2ccccc2nc1-c1ccccc1	-4.14
CN(C)CC/C=C1/c2ccccc2Sc2ccc(Cl)cc21	75.6
CN(C)CC/C=C1/c2cc(F)ccc2Sc2ccc(Cl)cc21	79.7
Cc1ccc(OCC(=O)N/N=C2/SCC(=O)N2Cc2ccccc2)cc1	29.3
CC(CN1CCN(C/C=C/c2ccccc2)CC1)c1ccccc1 (configuration not stated)	2.29

Structure (SMILES)	inhibition [%]
COC(CNC(=O)c1coc2nc3ccccc3nc12)OC	5.54
COC(CNC(=O)c1cccnc1)OC	-3.72
COc1ccc(Cl)cc1NC(=O)CN(C)C(=O)C12CC3CC(CC(Cl)(C3)C1)C2	41.4
COc1cccc(NC(=O)CCC(=O)NCc2ccco2)c1	-7.17
CCOc1ccc(C(=O)NCc2cccs2)cc1	44.9
O=C1c2ccc([N+](=O)[O-])cc2C(=O)N1c1ccc(Cl)cn1	-16.1
O=C1c2cccc3c([N+](=O)[O-])ccc(c23)C(=O)N1CCc1ccccn1	33.7
O=C1c2ccccc2C(=O)N1c1ccc(Cl)cn1	7.35
Cc1ccc(C(=O)O)cc1N1C(=O)c2cccc3c([N+](=O)[O-])ccc(c23)C1=O	3.01
CC(=O)Nc1cccc2c1C(=O)N(c1ccc(OC(C)=O)cc1)C2=O	19
O=C1c2cccc3cccc(c23)C(=O)N1c1ccccn1	-12.3
O=C1c2ccccc2C(=O)N1c1cc([N+](=O)[O-])ccn1	4.94
Cc1ccc(N2C(=O)c3cccc4c([N+](=O)[O-])ccc(c34)C2=O)c2cccnc12	7.23
COc1ccc(CCN(C)C(=O)CSc2nnc(-c3ccco3)o2)cc1OC	-6.6
C=CCn1c(SCC(=O)Nc2ccc(NC(=O)c3ccco3)c(OC)c2)nnc1-c1ccncc1	13.9
Cc1ccccc1OCC(=O)NCCCNC(=O)c1cccnc1	-5.91

Source: PubChem BioAssay AID488890 (Southern Research Specialized Biocontainment Screening …, 2010)
